# Measured values taken from the supplement of paper PMC8728848.
# The sample as a whole holds a higher share of the strongest signals than the screen did.
# Tests used:
# Experiment in all cases: glycan array binding signal (z-score within array); higher = stronger binding
# Settings in all cases: glycan notation: IUPAC condensed, linker removed
# [1] = target: Fuc(a1-2)Gal(b1-3)GalNAc(b1-3)Gal(a1-4)Gal(b1-4)Glc
# Outline: (§1)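 The binding signal is a Z-score computed within each array. Data were drawn from 3228 arrays in the Consortium for Functional Glycomics database, restricted to those with a known protein sequence. Scores were averaged over arrays of the same protein sequence at different concentrations or buffers, and over linkers, and negative values can be taken as non-binding.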
# [2] = target: Fuc(a1-2)Gal(b1-4)GlcNAc(b1-2)Man(a1-3)[Fuc(a1-2)Gal(b1-4)GlcNAc(b1-2)Man(a1-6)]Man(b1-4)GlcNAc(b1-4)[Fuc(a1-6)]GlcNAc
# Outline: as §1
# [3] = target: Fuc(a1-2)Gal(b1-4)[Fuc(a1-3)]GlcNAc(b1-2)[Fuc(a1-2)Gal(b1-4)[Fuc(a1-3)]GlcNAc(b1-4)]Man(a1-3)[Fuc(a1-2)Gal(b1-4)[Fuc(a1-3)]GlcNAc(b1-2)Man(a1-6)]Man(b1-4)GlcNAc(b1-4)GlcNAc
# Outline: as §1
# [4] = target: Fuc(a1-2)Gal(b1-4)[Fuc(a1-3)]GlcNAc(b1-3)Gal(b1-4)[Fuc(a1-3)]GlcNAc
# Outline: as §1
# Fuc(a1-2)Gal6S(b1-4)Glc = target: Fuc(a1-2)Gal6S(b1-4)Glc
# Outline: as §1
# [5] = target: Fuc(a1-2)[Gal(a1-3)]Gal(b1-4)GlcNAc(b1-6)GalNAc
# Outline: as §1
# [6] = target: Fuc(a1-2)[GalNAc(a1-3)]Gal(b1-3)GalNAc(a1-3)[Fuc(a1-2)]Gal(b1-4)GlcNAc
# Outline: as §1
# [7] = target: Gal(a1-4)Gal(b1-4)GlcNAc(b1-2)Man(a1-3)[Gal(a1-4)Gal(b1-4)GlcNAc(b1-2)Man(a1-6)]Man(b1-4)GlcNAc(b1-4)GlcNAc
# Outline: as §1
# Gal(b1-3)GlcNAc(b1-2)Man = target: Gal(b1-3)GlcNAc(b1-2)Man
# Outline: as §1
# [8] = target: Gal(b1-3)GlcNAc(b1-2)Man(a1-3)[GlcNAc(b1-4)][Gal(b1-3)GlcNAc(b1-2)Man(a1-6)]Man(b1-4)GlcNAc(b1-4)GlcNAc
# Outline: as §1
# [9] = target: Gal(b1-3)GlcNAc(b1-2)[Gal(b1-3)GlcNAc(b1-6)]Man(a1-6)[Gal(b1-3)GlcNAc(b1-2)Man(a1-3)]Man(b1-4)GlcNAc(b1-4)GlcNAc
# Outline: as §1
# [10] = target: Gal(b1-3)GlcNAc(b1-3)Gal(b1-4)Glc
# Outline: as §1
# [11] = target: Gal(b1-3)GlcNAc(b1-3)Gal(b1-4)GlcNAc
# Outline: as §1
# [12] = target: Gal(b1-3)[Fuc(a1-4)]GlcNAc
# Outline: as §1
# [13] = target: Gal(b1-4)GlcNAc(b1-2)Man(a1-3)[GlcNAc(b1-2)Man(a1-6)]Man(b1-4)GlcNAc(b1-4)GlcNAc
# Outline: as §1
# [14] = target: Gal(b1-4)GlcNAc(b1-2)Man(a1-3)[GlcNAc(b1-4)][Gal(b1-4)GlcNAc(b1-2)Man(a1-6)]Man(b1-4)GlcNAc(b1-4)GlcNAc
# Outline: as §1
# [15] = target: Gal(b1-4)GlcNAc(b1-2)Man(a1-3)[Man(a1-6)]Man(b1-4)GlcNAc(b1-4)GlcNAc
# Outline: as §1
# [16] = target: Gal(b1-4)GlcNAc(b1-2)[Gal(b1-4)GlcNAc(b1-4)]Man(a1-3)[Gal(b1-4)GlcNAc(b1-2)[Gal(b1-4)GlcNAc(b1-6)]Man(a1-6)]Man(b1-4)GlcNAc(b1-4)GlcNAc
# Outline: as §1
# [17] = target: Gal(b1-4)GlcNAc(b1-3)Gal(b1-4)GlcNAc(b1-2)[Gal(b1-4)GlcNAc(b1-3)Gal(b1-4)GlcNAc(b1-6)]Man(a1-6)[Gal(b1-4)GlcNAc(b1-3)Gal(b1-4)GlcNAc(b1-2)Man(a1-3)]Man(b1-4)GlcNAc(b1-4)GlcNAc
# Outline: as §1
# [18] = target: Gal(b1-4)GlcNAc(b1-3)Gal(b1-4)GlcNAc(b1-3)Gal(b1-4)GlcNAc(b1-3)Gal(b1-4)GlcNAc(b1-2)Man(a1-3)[Gal(b1-4)GlcNAc(b1-3)Gal(b1-4)GlcNAc(b1-3)Gal(b1-4)GlcNAc(b1-3)Gal(b1-4)GlcNAc(b1-2)Man(a1-6)]Man(b1-4)GlcNAc(b1-4)[Fuc(a1-6)]GlcNAc
# Outline: as §1
# [19] = target: Gal(b1-4)GlcNAc(b1-3)[GlcNAc(b1-6)]Gal(b1-4)GlcNAc
# Outline: as §1
# Gal3S(b1-3)GlcNAc = target: Gal3S(b1-3)GlcNAc
# Outline: as §1
# [20] = target: Gal3S(b1-4)[Fuc(a1-3)]Glc6S
# Outline: as §1
# GalNAc6S(b1-4)GlcNAc = target: GalNAc6S(b1-4)GlcNAc
# Outline: as §1
# [21] = target: GlcNAc(a1-4)Gal(b1-4)GlcNAc
# Outline: as §1
# GlcNAc(b1-3)Man = target: GlcNAc(b1-3)Man
# Outline: as §1
# [22] = target: GlcNAc6S(b1-3)Gal(b1-4)GlcNAc
# Outline: as §1
# [23] = target: Man(a1-2)Man(a1-3)[Man(a1-2)Man(a1-6)]Man(a1-6)[Man(a1-2)Man(a1-2)Man(a1-3)]Man
# Outline: as §1
# [24] = target: Neu5Ac(a2-3)Gal(b1-3)GalNAc
# Outline: as §1
# [25] = target: Neu5Ac(a2-3)Gal(b1-3)GalNAc(b1-3)Gal(a1-4)Gal(b1-4)Glc
# Outline: as §1
# [26] = target: Neu5Ac(a2-3)Gal(b1-3)GlcNAc(b1-2)Man(a1-3)[Neu5Ac(a2-3)Gal(b1-3)GlcNAc(b1-2)Man(a1-6)]Man(b1-4)GlcNAc(b1-4)GlcNAc
# Outline: as §1
# [27] = target: Neu5Ac(a2-3)Gal(b1-3)GlcNAc(b1-3)GalNAc
# Outline: as §1
# [28] = target: Neu5Ac(a2-3)Gal(b1-4)GlcNAc(b1-2)Man
# Outline: as §1
# [29] = target: Neu5Ac(a2-3)Gal(b1-4)GlcNAc(b1-2)[Neu5Ac(a2-3)Gal(b1-4)GlcNAc(b1-4)]Man(a1-3)[GlcNAc(b1-4)][Neu5Ac(a2-3)Gal(b1-4)GlcNAc(b1-4)Man(a1-6)]Man(b1-4)GlcNAc(b1-4)GlcNAc
# Outline: as §1
# [30] = target: Neu5Ac(a2-3)Gal(b1-4)GlcNAc(b1-3)Gal(b1-4)GlcNAc(b1-3)[Neu5Ac(a2-3)Gal(b1-4)GlcNAc(b1-3)Gal(b1-4)GlcNAc(b1-6)]GalNAc
# Outline: as §1
# [31] = target: Neu5Ac(a2-3)Gal(b1-4)[Fuc(a1-3)]GlcNAc(b1-3)GalNAc
# Outline: as §1
# [32] = target: Neu5Ac(a2-3)Gal6S(b1-4)GlcNAc
# Outline: as §1
# [33] = target: Neu5Ac(a2-6)Gal(b1-4)GlcNAc(b1-2)Man(a1-3)Man(b1-4)GlcNAc(b1-4)GlcNAc
# Outline: as §1
# [34] = target: Neu5Ac(a2-6)Gal(b1-4)GlcNAc(b1-3)Gal(b1-3)GlcNAc
# Outline: as §1
# [35] = target: Neu5Ac(a2-6)GlcNAc(b1-4)GlcNAc(b1-4)GlcNAc
# Outline: as §1
# [36] = target: Neu5Gc(a2-3)Gal(b1-4)GlcNAc
# Outline: as §1
binder,measurement,setting,value
PfulAvr4 2 (Pseudocercospora fuligena) (protein) HHHHHHDYKDDDDKAKPIKPFACPPKDFTTTKCQGPVDCLYANPLSCLGYIQCVCDDDACSTATPYAKSCPTGLAWVEKLKRCDGIKKSACPKKMYEGS,glycan array binding signal (z-score),[1],0.285
same,glycan array binding signal (z-score),[2],2.88
same,glycan array binding signal (z-score),[3],4.77
same,glycan array binding signal (z-score),[4],-0.355
same,glycan array binding signal (z-score),Fuc(a1-2)Gal6S(b1-4)Glc,-0.291
same,glycan array binding signal (z-score),[5],-0.178
same,glycan array binding signal (z-score),[6],3.28
same,glycan array binding signal (z-score),[7],1.43
same,glycan array binding signal (z-score),Gal(b1-3)GlcNAc(b1-2)Man,-0.279
same,glycan array binding signal (z-score),[8],8.86
same,glycan array binding signal (z-score),[9],-0.063
same,glycan array binding signal (z-score),[10],0.144
same,glycan array binding signal (z-score),[11],-0.311
same,glycan array binding signal (z-score),[12],-0.218
same,glycan array binding signal (z-score),[13],-0.331
same,glycan array binding signal (z-score),[14],-0.216
same,glycan array binding signal (z-score),[15],9.66
same,glycan array binding signal (z-score),[16],-0.113
same,glycan array binding signal (z-score),[17],4.76
same,glycan array binding signal (z-score),[18],-0.233
same,glycan array binding signal (z-score),[19],5.97
same,glycan array binding signal (z-score),Gal3S(b1-3)GlcNAc,-0.314
same,glycan array binding signal (z-score),[20],-0.272
same,glycan array binding signal (z-score),GalNAc6S(b1-4)GlcNAc,-0.276
same,glycan array binding signal (z-score),[21],-0.432
same,glycan array binding signal (z-score),GlcNAc(b1-3)Man,4.99
same,glycan array binding signal (z-score),[22],-0.273
same,glycan array binding signal (z-score),[23],-0.359
same,glycan array binding signal (z-score),[24],-0.292
same,glycan array binding signal (z-score),[25],-0.326
same,glycan array binding signal (z-score),[26],7.16
same,glycan array binding signal (z-score),[27],-0.01
same,glycan array binding signal (z-score),[28],5.08
same,glycan array binding signal (z-score),[29],-0.253
same,glycan array binding signal (z-score),[30],-0.158
same,glycan array binding signal (z-score),[31],0.545
same,glycan array binding signal (z-score),[32],-0.482
same,glycan array binding signal (z-score),[33],-0.224
same,glycan array binding signal (z-score),[34],-0.344
same,glycan array binding signal (z-score),[35],3.75
same,glycan array binding signal (z-score),[36],-0.214
